Assay outcomes (PubChem BioAssay)
Most compounds without a hit are left out; they make up all but 2.1% or so of the library.
RN4220 kill: S. aureus RN4220 growth inhibition. OD600, 16 h. inhibition, % (test concentration not listed). hit rate 0.33% among 330,000. AID 1259311; in the data active = inhibition above about 85%;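 note: plate controls were untreated cells for no effect and reference antibiotic for full effect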
PfHsp40 rescue: restores yeast growth despite PfHsp40 toxicity | growth rescue, % at 12.5 µM | S. cerevisiae expressing PfHsp40, growth rescue, ATP luminescence | hit rate 0.68% among 340,000; in the data active = growth rescue above about 28%, passing the limit was not always enough;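 note: yeast W303a lacking pdr1 and pdr3 grown in galactose medium; growth measured after three days at 30 °C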
CCHFV vOTU inh: blocks the CCHF virus ovarian tumor domain protease | CCHFV vOTU protease, Pep-AMC fluorescence | inhibition, % at 11.5 µM | hit rate 0.55% among 370,000; in the data active = inhibition above about 30%; note: 0% = vehicle wells with enzyme and 100% = no enzyme wells
ugtP null kill: kills S. aureus RN4220 lacking UgtP | hit rate 0.54% among 330,000 | S. aureus RN4220 ugtP deletion, OD600 growth, 16 h | growth inhibition, % (test concentration not listed); in the data active = growth inhibition above about 68%;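 note: plate controls were untreated wells for no effect and antibiotic for full effect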
PrP UTR inh: suppresses PrP 5' UTR mRNA reporter expression | cell-based PrP 5' UTR mRNA reporter, plate reader | AID 488862 | inhibition, % (test concentration not listed) | hit rate 0.35% among 340,000; in the data active = inhibition above about 52%; note: 0 = median of the neutral control wells
PrPC surface inh: reduces human prion protein on the cell surface; P04156; hit rate 0.43% among 370,000; cell surface PrPC, TR-FRET read-out; inhibition, % at 13.8 µM; AID 720596; in the data active = inhibition above about 24%; note: 0% = median of the test wells and 100% = reference compound wells
Starred values were filed as active, the others as inactive; . = no result given.

SMILES	RN4220 kill	PfHsp40 rescue	CCHFV vOTU inh	ugtP null kill	PrP UTR inh	PrPC surface inh
Cc1c2cc[n+](CCN3CCCCC3)cc2c(C)c2c1[nH]c1ccc(O)cc12	.	53*	.	.	-43	.
CCC[C@@H]1C[C@@H](C(=O)N[C@H]([C@@H](C)O)[C@H]2O[C@H](SC)[C@H](O)[C@@H](O)C2O)N(C)C1 (stereo partly specified)	.	5	4	.	-12	14
CC(=O)Oc1ccccc1C(=O)C=Cc1cccc([N+](=O)[O-])c1	17	128*	15	10	-46	-40
COC1=C(N)C(=O)c2nc(-c3nc(C(=O)O)c(C)c(-c4ccc(OC)c(OC)c4O)c3N)ccc2C1=O	.	1	.	.	23	.
CCCc1ccc(-c2csc(NC(=O)C3=COCCO3)n2)cc1	-3	50*	24	56	-73	-1
CC(C=NNC(=O)c1ccncc1)=Cc1ccc(C(C)C)cc1	1	.	.	10	.	.
O=C1NCCCC1C(=O)NN=Cc1cc([N+](=O)[O-])ccc1O (stereo unspecified)	90*	.	.	87	.	.
CCN1C(=O)C2C(c3ccc(-c4ccc(OC)cc4)cc3)N[C@@](CC(C)C)(C(=O)OC)C2C1=O (stereo partly specified)	0	.	.	7	.	.
CCOc1cccc(/C=N/NC(=S)Nc2cc(S(=O)(=O)N3CCOCC3)ccc2N2CCOCC2)c1O	.	60*	11	.	16	-3
COCCN1C(=O)NC(c2ccccc2)C(C(C)=O)C1C (stereo unspecified)	-1	.	.	1	.	.
O=[N+]([O-])c1cc(C(F)(F)F)ccc1NCCc1c[nH]c2ccc(O)cc12	4	484*	23	12	-28	-10
COc1ccc(C=NNC(=O)Cn2cnc3c2c(=O)n(C)c(=O)n3C)c(OC)c1OC	2	.	.	3	.	.
CC(=O)OCC1=C(C(=O)O)N2C(=O)C(NC(=O)C(C)Cn3nc(C)c(Cl)c3C)C2SC1 (stereo unspecified)	100*	-1	-3	101*	-25	3
c1ccc(C2CN3C(=N2)Sc2ccccc23)cc1 (stereo unspecified)	7	.	.	-11	.	.
O=C1C(Cc2ccccc2)Nc2ncnc(N3CCc4ccccc4C3)c2N1Cc1ccc(Cl)cc1 (stereo unspecified)	.	38*	.	.	-5	.
O=c1cc(-c2c(O)c3ccccc3n(Cc3ccccc3)c2=O)[nH][nH]1	-1	155*	23	4	-17	-6
CCN(CC)c1nc(N)c2c(N)nc3c(c2c1C#N)CC(c1ccccc1)O3 (stereo unspecified)	1	0	-10	-1	4	-6
O=C(N/N=C/c1ccccc1O)c1cccc2ccccc12	.	32*	1	.	16	2
CN(C)c1nc(NN=Cc2ccccc2O)nc(Nc2ccc(F)cc2)n1	100*	.	.	100*	.	.
COc1cc(/C=N/NC(N)=S)cc(Br)c1OCc1ccccc1F	.	3	-2	.	-14	8
CC(C(=O)NC1C(=O)N2C(C(=O)O)=C(CSc3nnnn3C)CSC12)n1cc(Br)cn1 (stereo unspecified)	100*	0	-3	100*	-12	1
COc1ccc(-c2cc(N)n(S(=O)(=O)c3c(F)c(F)c(F)c(F)c3F)n2)cc1OC	98*	0	-7	95*	-18	-5
Cc1cc(COC(=O)C2N3C(=O)C(NC(=O)COc4ccccc4)C3SC2(C)C)on1 (stereo unspecified)	100*	.	.	100*	.	.
Cc1ccccc1C(=O)NC(=S)Nc1ccc(Oc2ccc(Cl)cc2)cc1	-14	-1	1	86*	-15	2
C#CCOCCOCCOCCNc1nc(N2CCN(C(=O)Cn3cc(CCO)nn3)CC2)nc(N2CCN(C(=O)C(C(C)O)n3cc(CCCCN)nn3)CC2)n1 (stereo unspecified)	9	.	.	2	.	.
SMILES	RN4220 kill	PfHsp40 rescue	CCHFV vOTU inh	ugtP null kill	PrP UTR inh	PrPC surface inh
CN(C)CCCNC(=O)c1ccc(-c2nc(-c3ccc(Cl)cc3)cs2)cc1	32	4	-5	84*	-24	-3
CC(C)(C)c1ccc(C(=O)NNC(=S)NC(=O)c2cccnc2)cc1	70	109*	3	36	9	2
COc1ccc(-c2nn(-c3ccccc3)cc2C(=O)NN=Cc2ccc([N+](=O)[O-])o2)cc1	97*	.	.	100*	.	.
NC(=NO)C1COc2ccccc2O1 (stereo unspecified)	6	.	.	3	.	.
CC(C)(C)n1[nH]c2c3c(ccc2c1=O)C(=O)c1ccccc1C3=O	75	-2	4	61	-15	-27
O=C(Cn1cnc2ccccc2c1=O)NN=Cc1ccc(Br)cc1	5	.	.	-3	.	.
NC(=O)CCC(NC(=O)c1ccc(F)cc1)C(=O)OCC(=O)NCc1ccc(F)cc1 (stereo unspecified)	2	.	.	-3	.	.
N#CSCC(=O)c1cccc2ccccc12	7	146*	1	-2	-10	-5
O=C(Nc1nnc(C2CCCCC2)s1)C1CC(=O)N(c2ccc(F)cc2)C1 (stereo unspecified)	-4	1	-13	8	-11	5
Nc1nonc1-n1nnc(C(=O)NN=Cc2ccccc2F)c1CN1CCOCC1	4	.	.	7	.	.
CC(C)(C)c1ccc(C(=O)NC(=S)NNC(=O)c2cccs2)cc1	86*	465*	5	92*	6	-3
CC(C)Oc1ccccc1C1CC(=O)Nc2cc3c(cc21)OCCO3 (stereo unspecified)	0	0	1	-6	61*	14
CC1(O)CC(c2ccc(Cl)cc2)=NN1C(=O)c1ccc([N+](=O)[O-])cc1 (stereo unspecified)	99*	-1	3	98*	-6	-22
CCOc1cc(CNCc2ccncc2)cc(Br)c1OCc1ccc(F)cc1	12	-1	1	94*	-12	13
O=[N+]([O-])c1ccc(O)c(C2=NNC(c3ccccc3F)C2)c1 (stereo unspecified)	92*	-1	-11	94*	.	-20
Cc1csc(C(C#N)C(=O)c2cc3ccccc3o2)n1 (stereo unspecified)	84*	2	14	79	-82	-10
COc1ccc(-c2nnc(NC(=O)c3ccc(S(=O)(=O)N(C)CC4CCCO4)cc3)o2)c(OC)c1 (stereo unspecified)	-7	4	11	100*	-22	-5
COc1cc(C=Nn2c(C)nnc2C)cc(OC)c1OC	-2	.	.	1	.	.
CC(C)(C)OC(=O)NCCCCC(C(=O)N1CCN(C(=O)OC(C)(C)C)CC1)n1cc(CCC(=O)O)nn1 (stereo unspecified)	-2	.	.	-5	.	.
Fc1ccccc1C=NN1CCN(Cc2ccccc2Cl)CC1	-1	.	.	36	.	.
CC1CN(C(C)CO)C(=O)c2cccc(NC(=O)NC3CCCCC3)c2OC1CN(C)S(=O)(=O)c1ccccc1 (stereo unspecified)	3	.	.	2	.	.
COc1cc(C=NOCC(=O)Nc2cc(C)on2)ccc1OCc1ccccc1	1	.	.	4	.	.
CCC[C@@H](CN1CCC[C@H]1CN1C(N)=NC[C@@H]1Cc1ccccc1)N1C[C@@H](Cc2ccccc2)N(CCCC2CCCC2)C1=N	.	2	.	.	-9	.
C#CCOCCOCCOCCNc1nc(N2CCN(C(=O)Cn3cc(CCCN=C(N)N)nn3)CC2)nc(N2CCN(C(=O)C(C(C)CC)n3cc(CCCCN)nn3)CC2)n1 (stereo unspecified)	1	.	.	-7	.	.
O=C1/C(=C\c2cc(Br)cc(Br)c2O)SC(=S)N1Cc1ccccc1	100*	0	.	100*	-5	.
COc1cnc(-c2ccccn2)nc1Sc1ccccc1	8	268*	5	7	-16	5
COc1cc(SSc2cc(OC)cc([N+](=O)[O-])c2N)c(N)c([N+](=O)[O-])c1	38	-1	25	87*	-16	-12
